Experiments:
[1] = system: Human papillomavirus type 1a protein E7 (residues 44-93); experiment: small molecules binding HPV E7 44-93 – biochemical, small-molecule microarray, residues 44-93, 635 nm fluorescence, primary screen (AID 1108); details: fluorescence 635 nm, higher = more signal;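 note: E7 fragment applied at 1 µg/mL in TBST for 1 h at 4 C; score combines spot fluorescence with its signal to noise ratio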
[2] = hepatitis C replication reporter changes, two-sided – Huh7 cells, luciferase reporter, HCV replication inhibitor project, primary screen (AID 1109); details: Huh7 HCV replicon luciferase reporter, 48 h; higher = more signal;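 note: huh7 hepatoma cells harbouring a luciferase neomycin HCV replicon reporter; luciferase luminescence as measure of HCV replicon replication; test concentration not given here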
[3] = molecular target: Left-right determination factor 2 (Homo sapiens) (UniProt O00292); experiment: small molecules binding LEFTY2 protein – biochemical, small-molecule microarray, 635 nm fluorescence scan, primary screen (AID 1110); details: higher = more signal
[4] = molecular target: Calmodulin-1 (Homo sapiens) (UniProt P0DP23); experiment: small molecules binding calmodulin-1 with EGTA – biochemical, small-molecule microarray, Cy5-labelled CALM1, profiling panel (AID 1111); details: Cy5-CALM1 binding fluorescence, higher = more signal;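 note: labelled calmodulin applied in Tris saline Tween buffer holding calcium plus EGTA and DTT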
[5] = molecular target: Calmodulin-1 (Homo sapiens) (UniProt P0DP23); experiment: small molecules binding Ca-loaded calmodulin-1 – biochemical, small-molecule microarray, Cy5-labelled CALM1, plus calcium, artefact control for SMM control-protein annotation, profiling panel (AID 1112); details: Cy5-CALM1 binding fluorescence, higher = more signal;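 note: score merges spot fluorescence with signal to noise from triplicate slides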
[6] = probe aWnt5a binding to arrayed compounds – biochemical, biotinylated probe, 635/667 nm fluorescence, primary screen (AID 1113); details: small-molecule microarray, higher = more signal;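 note: score merges 667 nm fluorescence intensity with signal-to-noise per printed feature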
[7] = probe aShh binding to arrayed compounds – biochemical, biotinylated probe, 635/667 nm fluorescence, primary screen (AID 1114); details: small-molecule microarray, higher = more signal;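 note: probe is biotin-labelled aShh protein from a stem cell growth factor screen; measures binding of labelled protein to compounds printed on the slide; score merges feature fluorescence at 667 nm with signal-to-noise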
[8] = probe aNog binding to arrayed compounds – biochemical, biotinylated probe, 635/667 nm fluorescence, primary screen (AID 1115); details: small-molecule microarray, higher = more signal;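 note: probe is biotinylated aNog protein used at 0.15 µg/mL for 1 h at 4 C; z-score combines 667 nm fluorescence of each spot with its signal to noise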
[9] = molecular target: Torsin-1A-interacting protein 1 (Homo sapiens) (UniProt Q5JTV8); experiment: compound microarray binding of lysate hLAP1 – cell lysate, small-molecule microarray, COS7 lysate, 635/667 nm fluorescence, primary screen (AID 1116); details: 635 nm fluorescence, higher = more signal
[10] = molecular target: Alpha-bungarotoxin (Bungarus multicinctus) (UniProt P60615); experiment: compounds binding labelled alpha-BTX control protein – biochemical, small-molecule microarray, Alexa647 label, 635/667 nm fluorescence, artefact control for SMM control protein annotation, profiling panel (AID 1117); details: alpha-BTX-A647 binding fluorescence, higher = more signal
Alpha-bungarotoxin (Bungarus multicinctus), sequence (P60615 whole entry, looked up): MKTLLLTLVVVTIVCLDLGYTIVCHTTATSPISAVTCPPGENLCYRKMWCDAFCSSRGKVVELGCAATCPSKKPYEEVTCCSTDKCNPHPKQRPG

Left-right determination factor 2 (Homo sapiens), sequence (O00292 whole entry, looked up): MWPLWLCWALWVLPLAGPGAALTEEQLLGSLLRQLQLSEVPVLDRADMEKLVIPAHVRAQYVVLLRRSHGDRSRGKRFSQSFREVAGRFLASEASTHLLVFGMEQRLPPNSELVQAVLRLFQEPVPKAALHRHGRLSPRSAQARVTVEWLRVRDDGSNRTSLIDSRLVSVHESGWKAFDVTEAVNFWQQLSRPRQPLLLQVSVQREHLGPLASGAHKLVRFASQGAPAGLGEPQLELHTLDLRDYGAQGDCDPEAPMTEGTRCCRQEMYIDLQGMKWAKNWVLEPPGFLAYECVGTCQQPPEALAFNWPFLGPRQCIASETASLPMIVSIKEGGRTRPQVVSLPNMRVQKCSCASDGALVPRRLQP
Torsin-1A-interacting protein 1 (Homo sapiens), sequence (Q5JTV8 whole entry, looked up): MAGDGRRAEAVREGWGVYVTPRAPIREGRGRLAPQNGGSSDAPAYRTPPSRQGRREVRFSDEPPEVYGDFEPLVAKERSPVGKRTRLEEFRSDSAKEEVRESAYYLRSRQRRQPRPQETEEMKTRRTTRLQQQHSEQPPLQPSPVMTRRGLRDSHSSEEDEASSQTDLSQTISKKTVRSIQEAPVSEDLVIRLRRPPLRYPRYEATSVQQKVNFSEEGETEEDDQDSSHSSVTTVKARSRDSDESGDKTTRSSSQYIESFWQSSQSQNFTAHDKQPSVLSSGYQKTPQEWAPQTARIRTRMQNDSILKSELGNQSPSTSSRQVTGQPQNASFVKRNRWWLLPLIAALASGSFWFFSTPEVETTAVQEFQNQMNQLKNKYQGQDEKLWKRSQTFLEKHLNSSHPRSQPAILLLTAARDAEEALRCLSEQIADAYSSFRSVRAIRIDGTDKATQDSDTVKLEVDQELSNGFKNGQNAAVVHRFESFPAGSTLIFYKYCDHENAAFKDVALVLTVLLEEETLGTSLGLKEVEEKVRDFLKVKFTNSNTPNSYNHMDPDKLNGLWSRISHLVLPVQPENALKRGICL

SMILES | composite z-score [1] | z-score [2] | composite z-score [3] | composite z-score [4] | composite z-score [5] | composite z-score [6] | composite z-score [7] | composite z-score [8] | composite z-score [9] | composite z-score [10]
[N-]=[N+]=NCc1ccccc1[C@H]1OC(c2ccc(OCCCO)cc2)=N[C@@]1(CCS(=O)(=O)c1ccccc1)C(=O)NCCN1CCOCC1 | 1.49 | -0.233 | 0.0744 | 1.39 | 0.593 | 0.143 | -0.107 | -0.612 | 1.06 | 1.3
[N-]=[N+]=NCc1ccccc1[C@H]1OC(c2ccc(OCCCO)cc2)=N[C@@]1(Cc1ccccc1N=[N+]=[N-])C(=O)O | 1.41 | -0.304 | -0.0361 | 1.82 | 0.83 | -0.0161 | 0.385 | 0.19 | 0.765 | 1.98
[N-]=[N+]=NCc1ccccc1C[C@@]1(C(=O)NCCN2CCOCC2)N=C(c2ccc(OCCCO)cc2)O[C@@H]1c1ccccc1 | 1.39 | -2.6 | -0.58 | 1.26 | 0.683 | 0.0391 | 0.358 | 0.35 | 1.06 | 1.19
Cc1ccc(S[C@]2(C(=O)NCCN3CCOCC3)CC(=O)N(C(C)C)[C@@H]2c2ccc(CO)cc2I)cc1 | 0.89 | -2.32 | -0.532 | -1.17 | -0.693 | -0.154 | -0.138 | -0.119 | 0.974 | -1.08
O=C1N(Cc2ccccc2)c2ccccc2C[C@@]12N=C(c1ccc(OCCCO)cc1)O[C@H]2c1ccccc1 | 1.34 | -3.11 | -0.297 | 0.333 | -0.458 | -0.103 | 0.0948 | 0.576 | 0.176 | 0.849
CC(C)C(=C=CC[C@H](O)c1cccc(OCCO)c1)C[C@H](O)c1ccccn1 | 0.106 | -0.423 | -0.256 | -0.356 | -0.78 | -0.096 | -0.289 | -0.147 | -0.334 | -0.579
CC(C)(C)OC(=O)CC[C@@]1(C(N)=O)N=C(c2ccc(OCCCO)cc2)O[C@@H]1c1ccccc1CN=[N+]=[N-] | 1.35 | 0.0506 | -0.0243 | 2.47 | 1.9 | 0.188 | 0.553 | 1.52 | 1.48 | 2.58
CO[C@H]1O[C@H](CO)[C@@H](OC(=O)Nc2cccc(F)c2)[C@H](OC(=O)Nc2ccc3c(c2)OCO3)[C@@H]1OC(=O)Nc1ccc2c(c1)OCO2 | 1.5 | -1.14 | -0.0699 | 0.911 | -1.04 | 0.0186 | 0.214 | 0.724 | 1.46 | 1.02
[N-]=[N+]=Nc1ccccc1C[C@@]1(C(=O)NCc2ccccc2)N=C(c2ccc(OCCCO)cc2)O[C@@H]1c1ccccc1 | 1.08 | -1.76 | 0.262 | 1.41 | 0.313 | 0.534 | 0.0326 | 2.22 | 1.13 | 0.39
CC(CO)N1C(=O)[C@@H]2[C@H]3C(=O)OCC=C[C@H]3OC23C=CCN(c2ccc4ccccc4c2)C(=O)[C@@H]13 (stereo not given in full) | -1.55 | -0.418 | -2.64 | -0.505 | 0.0117 | -0.174 | -0.0035 | 0.474 | -1.14 | -0.674
COC(=O)[C@]1(Cc2ccccc2CN=[N+]=[N-])N=C(c2ccc(OCCCO)cc2)O[C@@H]1c1ccccc1N=[N+]=[N-] | -0.131 | -2.65 | -0.0976 | -0.0209 | -0.307 | -0.0346 | -0.018 | 1.03 | 0.963 | 0.37
CC[C@@H](O[Si](C#C[Si](C(C)C)(C(C)C)C(C)C)(C(C)C)C(C)C)c1cn([C@H](CO)Cc2ccccc2)nn1 | 1.02 | -0.126 | 0.498 | 0.229 | -0.24 | -0.148 | -0.0769 | 0.184 | 0.739 | 0.167
O=C1O[C@@H](c2ccccc2)[C@@H](c2ccccc2)N2[C@@H](c3ccccc3OCCO)[C@]3(C(=O)Nc4ccc(C#CC5(O)CCCCCC5)cc43)[C@@H](C(=O)N3CCCCCCC3)[C@H]12 | 1.61 | -2.22 | 1.87 | 3.06 | 1.82 | 1.65 | 3.04 | 3.8 | 5.6 | 4.54
Cc1ccc(N2C(=O)c3ccccc3[C@@H](C(=O)NCCN3CCOCC3)[C@@H]2c2ccc(CO)cc2)nc1 | 0.113 | 0.193 | -1.29 | -0.287 | 0.609 | -0.1 | -0.214 | -0.434 | -1.3 | -0.843
C[C@]1(C(=O)NCC(F)(F)F)c2ccccc2C(=O)N(Cc2cc(C(F)(F)F)cc(C(F)(F)F)c2)[C@H]1c1ccc(CO)cc1 | 0.454 | -0.1 | -0.544 | -0.136 | 0.331 | -0.0346 | -0.0146 | 0.231 | 0.173 | 0.342
COC(=O)[C@@]1(Cc2ccc(F)cc2)[C@H]2c3cc(C(=O)N(C)C)n(Cc4ccc(C(F)(F)F)nc4)c3C[C@H]2CN1C(=O)c1ccccc1 | 1.38 | -2.42 | 0.22 | 2.27 | 0.789 | 0.15 | 0.25 | -0.235 | 0.0971 | 0.922
COc1ccc(C(=O)Nc2ccc(CN3C(=O)[C@]4(O[C@H](CC(=O)N(CCO)Cc5ccccc5)[C@@H]([Si](C)(C)c5ccc(OC)cc5)[C@@H]4C)c4ccccc43)cc2)cc1 | 1.37 | -3.71 | 0.803 | -0.0162 | -0.46 | 0.0354 | 0.108 | 0.0326 | 0.811 | 0.543

SMILES | composite z-score [1] | z-score [2] | composite z-score [3] | composite z-score [4] | composite z-score [5] | composite z-score [6] | composite z-score [7] | composite z-score [8] | composite z-score [9] | composite z-score [10]
C=CCOC(=O)[C@H]1[C@@H]2C(=O)O[C@@H](c3ccccc3)[C@@H](c3ccccc3)N2[C@@H](c2ccc(OCCOC(=O)[C@H]3C[C@H]4C(=O)NCC(=O)N4[C@H]3c3cccc(OCCO)c3)cc2)[C@]12C(=O)Nc1ccc(I)cc12 | 1.23 | -0.903 | 0.541 | 1.05 | 0.0934 | 0.0629 | 0.131 | 0.131 | 1.44 | 1.08
C=CCN1C(=O)[C@@]2(O[C@@H](CCO)[C@H]([Si](C)(C)c3ccc(OC)cc3)[C@H]2C)c2cc(N3CCCCC3=O)ccc21 | 1.36 | -3.29 | 0.264 | 0.721 | 0.519 | -0.091 | 0.151 | 0.197 | 0.813 | 1.14
O=C1NC(=O)C2C1C=CC(C(O)C1CCCCC1)N2Nc1ccccn1 (stereo not given) | 0.657 | -0.442 | 0.372 | 0.5 | 0.469 | -0.0478 | 0.321 | 0.69 | -0.26 | 0.353
CCCCC(=C=CC[C@H](O)c1ccccc1OCCO)CCO | 0.5 | -1.69 | -0.115 | -0.541 | -0.533 | -0.0031 | -0.108 | 0.0796 | 0.228 | 0.124
COc1ccc([Si](C)(C)[C@H]2[C@H](CCO)O[C@@]3(C(=O)N(Cc4ccccc4)c4ccc(NC(=O)[C@H](C)O)cc43)[C@@H]2C)cc1 | 1.37 | -5.05 | 0.424 | 0.362 | 0.195 | 0.026 | -0.138 | 0.514 | 0.795 | 0.627
C=CC[C@H](O)c1ccc(O)c2ccccc12 | 0.7 | -2.04 | 0.685 | -0.536 | -1.32 | -0.0521 | 0.151 | -0.158 | 0.655 | 1.23
CC(C)[Si]1(C(C)C)OCc2cc(-c3ccc(-c4ccc(Cl)c(Cl)c4)o3)nc(-c3ccc(Oc4ccccc4)cc3)c21 | -1.76 | -0.105 | -1.44 | -0.168 | 0.698 | -0.265 | -0.243 | -0.132 | -1.22 | -1.55
Cc1ccc(S[C@]2(C(=O)NC(C)C)CC(=O)N(Cc3ccccc3)[C@@H]2c2ccc(CO)cc2I)cc1 | -0.0832 | -1.78 | -1.13 | 0.129 | 0.454 | -0.172 | 0.0711 | 0.813 | -0.426 | -0.684
C[C@@]1([C@@H](NS(=O)(=O)c2cccc3cccnc23)c2ccc(-c3ccccc3)cc2)C[C@H]1C1CCCCC1 | 0.917 | -0.479 | -0.504 | 1.02 | 1.38 | 0.122 | 1.05 | 2 | 0.562 | 0.33
CC1C2C(CCCO)=CC(C3C(=O)N(C)C(=O)C23)N1Cc1cccc(OC(F)(F)F)c1 (stereo not given) | 1.47 | -0.75 | 0.101 | 1.65 | 0.841 | 0.0317 | 0.522 | 1.64 | 1.62 | 1.42
C=C(/C=C\CNS(=O)(=O)c1ccc(C)cc1)[C@H](O)[C@H]1CCCN1S(=O)(=O)c1ccccc1[N+](=O)[O-] | -0.251 | -3.55 | 0.318 | -0.337 | -0.477 | -0.0405 | -0.138 | -0.219 | 0.612 | 0.293
CCN1C(=O)C2CC(=O)C3C(CN(S(=O)(=O)c4ccc(C)cc4)C3c3ccc(C)cc3)C2C1=O (stereo not given) | -1.69 | -2.44 | 0.015 | 1.85 | 0.495 | -0.0269 | 0.749 | 0.685 | 1.08 | -0.344
COc1cc(CO)cc(I)c1O[C@H]1C=C(C(=O)NCCO)C[C@@H](N(CCN2CCOCC2)C(=O)C2CCCO2)[C@@H]1O (stereo not given in full) | 0.35 | 0.109 | 0.445 | -0.292 | -0.671 | -0.0606 | -0.0769 | -0.248 | 0.11 | -0.197
C=CCNC(=O)[C@H]1[C@@H]2C(=O)O[C@@H](c3ccccc3)[C@@H](c3ccccc3)N2[C@@H](c2ccc(OCCO)cc2)[C@]12C(=O)N(C(=O)OCCOC)c1ccc(C#CCNC(N)=O)cc12 | 1.06 | -0.197 | 0.716 | 1.17 | 0.152 | 0.291 | 0.194 | 0.49 | 1.33 | 2.1
C[N+](C)(C)CCCC[C@@H]1NC(=O)[C@H]2C[C@@H](C(=O)NCCCCCN)[C@@H](c3ccc(O)cc3)N2C1=O | -0.0195 | 0.493 | 1.34 | 1.67 | 0.631 | -0.0403 | -0.0886 | 0.177 | 1.52 | 2.54
C=C[C@@H](CO)NS(=O)(=O)c1ccc(Br)cc1 | -1.71 | 0.0931 | -0.671 | -1.05 | -0.453 | -0.208 | -0.153 | -0.158 | 0.127 | -0.796

— PubChem BioAssay
